Source: PubChem BioAssay (NCI)
The panel holds about 83,000 compounds, 20% with a hit somewhere; the sample as a whole holds those more often.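 Single-concentration screen, 48 h exposure, 96-well plates. Endpoint: percent growth. Below 10 = active.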 Values without a mark were called inactive. The source made the active and inactive calls.

Assays:
Assay in all cases: NCI-60 one-dose screen, 48 h (100 = growth as untreated, 0 = no growth, -100 = all killed)
Settings in all cases: 10 µM unless noted
[1] = system: NCI-H23 lung
[2] = system: NCI-H226 lung
[3] = system: NCI-H322M lung
[4] = system: HOP-62 NSCLC
[5] = system: NCI-H460 lung
[6] = system: HOP-92 NSCLC
[7] = system: A549/ATCC NSCLC
[8] = system: 786-0 renal
[9] = system: COLO 205 colon
[10] = system: DU-145 prostate
[11] = system: K-562 leukemia
[12] = system: MALME-3M melanoma
[13] = system: RXF 393 renal
[14] = system: SF-268 CNS
[15] = system: SF-295 CNS
[16] = system: SF-539 CNS
[17] = system: UACC-257 melanoma
[18] = system: M14 melanoma
[19] = system: MDA-MB-231 breast

Row | SMILES | growth [1] | growth [2] | growth [3] | growth [4] | growth [5] | growth [6] | growth [7] [%] | growth [8] | growth [9] | growth [10] | growth [11] | growth [12] | growth [13] | growth [14] | growth [15] | growth [16] | growth [17] | growth [18] | growth [19]
1 | N#CC1=C(N)Oc2c(sc3c(Br)cccc23)C1c1ccc([N+](=O)[O-])cc1 (configuration not stated) | 11.7% | 58.9% | 40.6% | 26.6% | -7.51% (active) | -7.19% (active) | 24.7 | 10.2% | -49.7% (active) | 8.77% (active) | 7.66% (active) | 93.2% | 17.6% | 13.5% | -5.7% (active) | -18% (active) | 87.1% | 3.87% (active) | –
2 | O=C(O)C(c1ccccc1)N1C(=O)CSC1=S (configuration not stated) | 106% | 95.8% | 97.9% | 99.5% | 107% | 111% | 92 | 102% | 108% | 107% | 103% | 107% | 108% | 94.4% | 104% | 100% | 101% | 100% | 108%
3 | COc1ccc2[nH]c(-c3ccccc3)c(/C=C(\C#N)S(=O)(=O)c3ccccc3)c2c1 | 60% | 99.5% | 77.8% | 79.1% | 20% | 63.2% | 45.1 | 69.1% | 46.6% | 70.1% | 5.1% (active) | 47.7% | 57.5% | 72.2% | 43.2% | 42.3% | 78.6% | 42.7% | 56.8%
4 | COc1cc(C(=O)/C=C/c2sc(Cl)nc2Cl)cc(OC)c1OC | 33.9% | 80.5% | 85.4% | 85% | 83.9% | 51.4% | 90.6 | 79.2% | -19.7% (active) | 43.5% | 3.23% (active) | -35.1% (active) | -28.9% (active) | 61.5% | 92.8% | -11.9% (active) | 70.8% | 42.3% | 31.7%
5 | Cc1nc2ccccc2c(/C=C/c2ccc(Cl)cc2)c1C(=O)/C=C/c1ccc(C(F)(F)F)cc1 | -33.4% (active) | -54.7% (active) | -43.3% (active) | -62.8% (active) | -75.3% (active) | -82.1% (active) | 10.5 | -85% (active) | -44.2% (active) | -83.7% (active) | -7.8% (active) | -74.1% (active) | -85.9% (active) | -53.5% (active) | -88.2% (active) | -90.5% (active) | -37% (active) | -38.6% (active) | -50.5% (active)
6 | COc1ccc2nc(NC(=O)c3cccnc3Nc3ccc(S(N)(=O)=O)cc3)sc2c1 | 105% | 95.5% | 89.8% | 109% | 98.9% | 84.9% | 93.5 | 78.3% | 159% | 105% | 70.9% | 103% | 113% | 82.6% | 92.8% | 100% | 113% | 113% | 106%
7 | C=CCNc1ccc2c3c(cccc13)C(=O)N(N1C(=O)c3cccc4cccc(c34)C1=O)C2=O | 91.9% | 93.9% | 102% | 96.3% | 102% | 98.7% | 98.2 | 104% | 117% | 109% | 103% | 110% | 104% | 98.1% | 102% | 99.8% | 98.5% | 102% | 108%
